Rce1 inhib – yeast Ras-converting enzyme inhibition | Q03530 | yeast membranes, quenched prenylated peptide cleavage fluorescence | calls only | hit rate 0.27% among 290,000;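 active means fall in fluorescence gain of 50% or more versus controls, with final raw signal at or below 3038400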
NALP1 yeast inh – blocks the NALP1 inflammasome reconstituted in yeast | AID 2071 | inhibition, % at 10 µM | S. cerevisiae NALP1/ASC/caspase-1 growth, X-gal OD620, 72 h | hit rate 0.61% among 280,000; in the data active means inhibition mostly above about 24%, no sharp cut-off; inactive means mostly below about 32%
V-ATPase pHluor – alters yeast V-ATPase proton transport | S. cerevisiae, pHLuorin cytosolic pH fluorescence | response, % at 10 µM | hit rate 0.37% among 350,000 | AID 504577; in the data active means response mostly above about 7.3%, no sharp cut-off; inactive means mostly below about 5.4%; further: actives read high
CR mimetic SO – caloric restriction mimetics inhibiting age-related superoxide in yeast; S. cerevisiae aged cells, superoxide DHE fluorescence; hits give low values; superoxide response (% of plate mean), % at 10 µM; hit rate 0.18% among 330,000; AID 2690;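 active means superoxide response under a set limit, about three screen SD below normal, cut at about 65% in these data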;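 further: yeast aged for seven days with compound at 30 °C before DHE staining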
PERK inhibitor – human PERK inhibition, primary cell-based screen; AID 1416; inhibition, % at 5.6 µM; hit rate 0.17% among 220,000; CHO PERK-DD fusion, SEAP luminescence translation reporter;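 active means inhibition above the mean inhibition of all tested compounds plus 3 SD, set separately per screening campaign, cut at about 2.9% in these data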;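 further: PERK kinase domain activated by AP20187 dimerizer at 100 nM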
NLRP3 yeast inh – NALP3 inhibition in yeast; inhibition, % at 10 µM; AID 2825; hit rate 0.39% among 330,000; Yeast reconstituted NLRP3/ASC/caspase-1, beta-gal luminescence, 24 h;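 active means inhibition of 50% or more; inactive means inhibition below 50%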
V-ATPase pH SP – regulators of yeast V-ATPase proton transport | hit rate 2% among 980 | S. cerevisiae pHLuorin cytosolic pH | shares compounds with V-ATPase pHluor | response, % at 10 µM; in the data active means response above about 24%
Each line names hits and unclear results; the compound was inactive in the other large screens (follow-up assays come after a bar, where shown). This is a sample that favours compounds with a hit; in the whole collection about 1.6% have one here.

Cc1ccc(S(=O)(=O)O/N=C2\CCCc3ccccc32)cc1	V-ATPase pHluor 12.4 | V-ATPase pH SP inactive
CC(=O)c1ccc(-c2ccc(C(=O)N3CCN(c4ccc(F)cc4)CC3)o2)cc1	none
COc1cccc(NC(=O)N(C)C[C@H]2Oc3ncc(Br)cc3C(=O)N([C@H](C)CO)C[C@H]2C)c1	none (no result: Rce1 inhib, NALP1 yeast inh, CR mimetic SO, PERK inhibitor, NLRP3 yeast inh)
O=C(Nc1ccccc1)C1=C(Nc2ccccc2)CSC1	none (no result: Rce1 inhib, NALP1 yeast inh, CR mimetic SO, PERK inhibitor, NLRP3 yeast inh)
COc1ccc(-n2ccn(CC(=O)Nc3ccc(OC)cc3OC)c(=O)c2=O)cc1	V-ATPase pHluor 9.4 (no result: PERK inhibitor) | V-ATPase pH SP inactive
O=C(c1ccc(Br)cc1)N1CCN(c2ccccn2)CC1	none (no result: Rce1 inhib, NALP1 yeast inh, CR mimetic SO, PERK inhibitor, NLRP3 yeast inh)
COc1ccc(C2c3c(ncn(CCCO)c3=N)Oc3ccc4ccccc4c32)cc1OC (stereo unspecified)	none (no result: NALP1 yeast inh)
O=C(c1ccc(CS(=O)c2ccc(Br)cc2)o1)N1CCN(C2CCCCC2)CC1 (stereo unspecified)	V-ATPase pHluor 79.2 (no result: Rce1 inhib, NALP1 yeast inh, CR mimetic SO, PERK inhibitor, NLRP3 yeast inh) | V-ATPase pH SP inactive
O=C(OCc1cn([C@H]2CN(C(=O)C3CCCCC3)[C@@H](c3ccc(Cl)cc3)C[C@@H]2O)nn1)c1ccccc1	none (no result: Rce1 inhib, NALP1 yeast inh, CR mimetic SO, PERK inhibitor, NLRP3 yeast inh)
CCN(CC)C(=O)C1=C(C)N(CCCN2CCCC2=O)C(=O)C(CC(=O)NC2CCCC2)C1 (stereo unspecified)	none (no result: Rce1 inhib, NALP1 yeast inh, CR mimetic SO, PERK inhibitor, NLRP3 yeast inh)
Cc1ccc(S(=O)(=O)N(C)Cc2ccc(C(=O)N/N=C3\CCCC(=O)C3)cc2)cc1	none
O=C(CCCN1C(=O)/C(=C/c2ccccc2Cl)SC1=S)NNC(=O)c1ccccc1Cl	V-ATPase pHluor 10.4 | V-ATPase pH SP inactive
CCOC(=O)Cn1c(=O)cnc2ccccc21	none | V-ATPase pH SP inactive
CCN(CC(=O)Nc1ccccc1-c1ccccc1)Cc1nc2ccccc2c(=O)[nH]1	none
CCOC(=O)C(=O)N=Nc1c(O)[nH]c2ccccc12	none | V-ATPase pH SP inactive
CCCCCC(=O)N1C[C@@H](O)[C@H](n2cc(COC(=O)c3ccccc3)nn2)C[C@@H]1c1ccccc1	none (no result: Rce1 inhib, NALP1 yeast inh, CR mimetic SO, PERK inhibitor, NLRP3 yeast inh)
COC(=O)c1cc(S(=O)(=O)Nc2cccc(C)c2C)cn1C	V-ATPase pHluor 11 (no result: PERK inhibitor) | V-ATPase pH SP inactive
CCOC(=O)Cn1c(S(=O)(=O)Cc2ccccc2)nc2ccccc21	none | V-ATPase pH SP inactive
O=C1CCC/C(=N\NC(=O)c2ccc(NS(=O)(=O)c3ccc(Br)cc3)cc2)C1	V-ATPase pHluor 13.6 | V-ATPase pH SP inactive
CCOC(=O)N1CCC(n2c(=S)[nH]c3cc(OCC)c(OCC)cc3c2=O)CC1	none
COc1ccc(C(=O)Oc2c(C)occc2=O)cc1OC	V-ATPase pHluor 21.0 | V-ATPase pH SP inactive
CCNC(=O)CSc1nc(-c2ccc(F)cc2)cs1	V-ATPase pHluor 8.1 | V-ATPase pH SP inactive
COc1cccc(NC(=O)CCc2nc(-c3ccccc3F)no2)c1	none
Cc1ccccc1NC(=O)CNC(=O)N1CC(=O)Nc2ccccc21	none (no result: Rce1 inhib, NALP1 yeast inh, CR mimetic SO, PERK inhibitor, NLRP3 yeast inh)
O=C1CN(C(=O)COc2ccc(Br)cc2Br)c2ccccc2N1	V-ATPase pHluor 8.8 | V-ATPase pH SP inactive
COCCCNC(=S)N/N=C/c1ccc(O)cc1	V-ATPase pHluor 12.9 | V-ATPase pH SP inactive
O=C(COC(=O)/C=C/c1ccccc1Cl)NC(=O)Cc1ccccc1	V-ATPase pHluor 9.9 | V-ATPase pH SP inactive
C[C@@H]1CN([C@@H](C)CO)C(=O)c2cc(Br)cnc2O[C@H]1CN(C)C(=O)Cc1ccccn1	none (no result: Rce1 inhib, NALP1 yeast inh, CR mimetic SO, PERK inhibitor, NLRP3 yeast inh)
O=S(=O)(c1ccccc1)N(CC(O)Cn1c2ccccc2c2ccccc21)c1ccccc1 (stereo unspecified)	V-ATPase pHluor 7.8 | V-ATPase pH SP inactive
C=CCn1cc(C(C)=O)c(=O)[nH]c1=O	V-ATPase pHluor 6.4 | V-ATPase pH SP inactive
CC1CC(CC(C)C(=O)NC(=S)Nc2ccc(S(N)(=O)=O)cc2)C(=O)O1 (stereo unspecified)	none
O=c1[nH]n(-c2ccc(Cl)cc2)c(=O)c(Cl)c1Cl	none | V-ATPase pH SP inactive
CC(O)(CS(=O)(=O)Cc1ccccc1)c1ccccc1Cl (stereo unspecified)	V-ATPase pHluor 6.9 (no result: PERK inhibitor) | V-ATPase pH SP inactive
COc1cc(OC)c(C(=O)OCC(=O)Nc2nnc(-c3ccccc3)o2)cc1OC	V-ATPase pHluor 12 (no result: Rce1 inhib, NALP1 yeast inh, PERK inhibitor) | V-ATPase pH SP inactive
COc1ccc(-c2cc(C(F)F)n3ncc(C(=O)Nc4c(C)n(C)n(-c5ccccc5)c4=O)c3n2)cc1	none
COc1ccc(C(=O)OCc2ccccc2C#N)cc1S(=O)(=O)N1CCOCC1	none (no result: Rce1 inhib, NALP1 yeast inh, CR mimetic SO, PERK inhibitor, NLRP3 yeast inh)
Cc1cc(C(C)(C)C)c(O)c(C(C)(C)C)c1	none
CCCC(=O)C1=C(O)C(C(=O)OC)C(C)(C)CC1=Nc1ccc(C)cc1 (stereo unspecified)	V-ATPase pHluor 8.3 | V-ATPase pH SP inactive
COc1ccc([C@H]2CN(Cc3ccccc3)C(=O)[C@@H]2CC(=O)Nc2ccccc2)cc1	none (no result: Rce1 inhib, NALP1 yeast inh, CR mimetic SO, PERK inhibitor, NLRP3 yeast inh)
COc1cccc(C#Cc2ccc3c(c2)O[C@H](CN(C)C)[C@@H](C)CN([C@@H](C)CO)S3(=O)=O)c1	none (no result: Rce1 inhib, NALP1 yeast inh, CR mimetic SO, PERK inhibitor, NLRP3 yeast inh)
NC(=S)N=Nc1c(O)n(Cc2ccccc2)c2ccccc12	none
O=C(NCCO)C(c1ccccc1)c1ccccc1	none
Cc1cc(C)c2cccc(N)c2n1	V-ATPase pHluor 31 | V-ATPase pH SP inactive
O=C(Nc1ccc(Nc2ccccc2)cc1)C1CC1	V-ATPase pHluor 7.5 (no result: NALP1 yeast inh) | V-ATPase pH SP inactive
C[C@]12CC[C@H](O)CC1=CCC1C2CC[C@@]2(C)C1CC[C@@H]2NCc1ccccc1 (stereo partly specified)	none (no result: Rce1 inhib, NALP1 yeast inh, CR mimetic SO, PERK inhibitor, NLRP3 yeast inh)
COc1cccc(CN(CCC(=O)O)Cc2cccc(OC)c2)c1	none (no result: Rce1 inhib, NALP1 yeast inh, CR mimetic SO, PERK inhibitor, NLRP3 yeast inh)
COc1ccc(Cl)cc1S(=O)(=O)N1CCCC(C(=O)N2CCOCC2)C1 (stereo unspecified)	V-ATPase pHluor 9.5 (no result: PERK inhibitor) | V-ATPase pH SP inactive
